{
  "source": "paper PMC5540273",
  "about": "(PLoS ONE, 2017);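 also: kd values determined as follow-up on hits from a single-replicate KINOMEscan panel screen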",
  "data": [
    {"tested_on": "T1, TRKC", "T1 construct": "gene NTRK3", "units": {"Kd": "nM"}, "values": [
      {"smiles": "CC(=O)c1cccc(NC(=O)NC2CCN(c3ccnc(Nc4ccc(F)cc4)n3)C2)c1", "note": "(centres unmarked) [GSK1379710]", "Kd": 94},
      {"smiles": "COC(=O)c1cccc(NC(=O)NC2CCN(c3ccnc(Nc4ccc(OC)cc4)n3)C2)c1", "note": "(centres unmarked) [GSK1379746]", "Kd": 1000},
      {"smiles": "COC(=O)c1cccc(NC(=O)NC2CCN(c3ccnc(Nc4ccc(F)cc4)n3)C2)c1", "note": "(centres unmarked) [GSK1379725]", "Kd": 340}
    ]},
    {"tested_on": "T2, VPS34", "T2 construct": "gene PIK3C3", "units": {"Kd": "nM"}, "values": [
      {"smiles": "O=C1NC(=O)C(c2ccc(Cl)cc2)=C1Nc1cccc(Cl)c1", "note": "[SB-317651]", "Kd": 300},
      {"smiles": "O=c1cc(N2CCOCC2)nc2n(Cc3cccc(Cl)c3Cl)c3ccccc3n12", "note": "[GSK2299009]", "Kd": 470},
      {"smiles": "O=c1cc(N2CCOCC2)nc2n(Cc3ccccc3F)ccn12", "note": "[GSK2297428]", "Kd": 68},
      {"smiles": "Cc1c(Cn2c3ccccc3n3c(=O)cc(N4CCOCC4)nc23)cccc1C(F)(F)F", "note": "[GSK2306394]", "Kd": "> 10000"},
      {"smiles": "Cc1ccccc1Cn1ccn2c(=O)cc(N3CCOCC3)nc12", "note": "[GSK2269905]", "Kd": 180}
    ]}
  ]
}
